Data on 9 compounds can be found in PubChem BioAssay.

A short description of assay [1]: A549 cell viability effects, profiling panel, calcein-AM fluorescence, 48 h, basal (AID 1162). Also: test concentration not given here. The conditions noted are these: higher = more signal.
Assay [2] is described as follows: adipocyte viability effects, profiling panel, cell-based, 3T3-L1 adipocytes, calcein-AM fluorescence, 48 h, basal (AID 1163). Also: test concentration not given here. The conditions noted are these: 3T3-L1 adipocytes viability, higher = more signal.
Assay [3] can be described thus: HepG2 cell viability effects, profiling panel, calcein-AM fluorescence, 48 h, basal (AID 1164). Also: test concentration not given here. To be noted: higher = more signal.
Assay [4] in a line: MM1S cell viability effects, profiling panel, calcein-AM fluorescence, 48 h, basal (AID 1165).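 Also: viability of MM1S multiple myeloma cells under basal unstimulated conditions; test concentration not given here.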 To be noted: higher = more signal.
A short description of assay [5]: basal RPMI8226 viability, no added stimulus, profiling panel, cell-based, calcein-AM fluorescence, 48 h, PK04 Diversity Set (AID 1166).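 Also: cells grown under basal conditions without added stimulus; test concentration not given here.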 To be noted: RPMI8226 myeloma viability, higher = more signal.
Assay [6] is described as follows: basal HepG2 mitochondrial membrane potential changes, profiling panel, cell-based, JC-1 fluorescence, 24 h, 100 nL compound (AID 1167). Also: test concentration not given here. The conditions noted are these: higher = more signal.
Assay [7] can be described thus: basal 3T3-L1 adipocyte mitochondrial potential changes, profiling panel, cell-based, JC-1 fluorescence, 3T3-L1 adipocytes, 24 h, 100 nL compound (AID 1168). Also: test concentration not given here. To be noted: JC-1 mitochondrial fluorescence, higher = more signal, called active from +8 up or from −8 down.
Assay [8] is described as follows: basal RPMI8226 mitochondrial membrane potential changes, profiling panel, cell-based, JC-1 fluorescence, 24 h, 100 nL compound (AID 1169). Also: test concentration not given here. To be noted: RPMI8226 myeloma, JC-1 mitochondrial potential fluorescence, higher = more signal.
Assay [9] can be described thus: basal MM1S mitochondrial membrane potential changes, profiling panel, cell-based, JC-1 fluorescence, 24 h, 100 nL compound (AID 1170). Also: test concentration not given here. The conditions noted are these: higher = more signal.
Assay [10] can be described thus: A549 lung cancer cell viability effects, profiling panel, resazurin fluorescence, 24 h, PK04 Diversity Set (AID 1171). Also: test concentration not given here. To be noted: higher = more signal, called active from +8 up or from −8 down. For orientation: The colour change of resazurin is a common sign of viable cells or microbes.
The nature of assay [11]: HepG2 liver cancer cell viability effects, profiling panel, resazurin fluorescence, 24 h, PK04 Diversity Set (AID 1172). Also: test concentration not given here. The conditions noted are these: higher = more signal.
Assay [12] in a line: basal S. cerevisiae growth modulation, no modifier, primary screen, OD600, strain BY4716, 24 h, basal condition (AID 1173). To be noted: OD600, 24 h, higher = more signal, called active from +8 up or from −8 down.
A short description of assay [13]: MM1S myeloma cell viability, profiling panel, resazurin fluorescence, basal, 24 h, PK04 Diversity Set (AID 1174).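 Also: MM1S multiple myeloma cell line; test concentration not given here.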 The conditions noted are these: higher = more signal, called active from +8 up or from −8 down.
Assay [14] deals with Dihydroorotate dehydrogenase (quinone), mitochondrial (Plasmodium falciparum (isolate 3D7)) (UniProt Q08210). The assay is described as follows: PfDHODH enzyme inhibitors, primary screen, biochemical, C-terminal His tag, absorbance 600 nm (AID 1175).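 Also: recombinant parasite enzyme with a five histidine tag at its C terminus; test concentration not given here.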 The conditions noted are these: DCIP absorbance 600 nm, higher = more signal, called active from +8 up or from −8 down.
A short description of assay [15]: P. aeruginosa biofilm formation inhibitors, primary screen, strain PAO1, LB-PBS medium, absorbance 600 nm (AID 1176). Also: test concentration not given here. To be noted: P. aeruginosa PAO1 growth/biofilm, A600, 12 h; higher = more signal.
A short description of assay [16]: S. cerevisiae RM11-1a growth modifiers, primary screen, strain RM11-1a, OD600, basal, 24 h (AID 1177).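 Also: cultures grown under basal conditions with no added stressor; test concentration not given here.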 To be noted: OD600, 24 h, higher = more signal, called active from +8 up or from −8 down.
Assay [17] in a line: E. coli acrAB mutant growth effects, primary screen, E. coli filamentation inducers, strain DRC39, OD650, 24 h (AID 1178).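 Also: growth measured as culture turbidity by optical density at 650 nm; test concentration not given here.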 The conditions noted are these: higher = more signal, called active from +8 up or from −8 down.
A short description of assay [18]: E. coli acrAB mutant growth effects, primary screen, E. coli filamentation inducers, strain DRC39, OD650, 48 h (AID 1179).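 Also: screen aims at cell division blockers that make cells filament.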 To be noted: E. coli DRC39 delta-acrAB growth, higher = more signal, called active from +8 up or from −8 down.
Assay [19] in a line: RPMI8226 myeloma cell viability, profiling panel, resazurin fluorescence, basal, 24 h, PK04 Diversity Set (AID 1180).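 Also: RPMI8826 multiple myeloma cell line at 5000 cells per well; test concentration not given here.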 To be noted: higher = more signal.
The target in assay [20] is E3 ubiquitin-protein ligase XIAP (Homo sapiens) (UniProt P98170). The assay is described as follows: XIAP binders, primary screen, biophysical, small-molecule microarray, fluorescence 635 nm (AID 1181).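 Also: score merges 667 nm emission and signal to noise over triplicate slides.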 The conditions noted are these: small-molecule microarray binding, higher = more signal.

Each structure is given as a SMILES string. Calls of active or inactive are those of the source. Unless noted, no rule for the calls is given here.

E3 ubiquitin-protein ligase XIAP (Homo sapiens), sequence (P98170 whole entry, looked up): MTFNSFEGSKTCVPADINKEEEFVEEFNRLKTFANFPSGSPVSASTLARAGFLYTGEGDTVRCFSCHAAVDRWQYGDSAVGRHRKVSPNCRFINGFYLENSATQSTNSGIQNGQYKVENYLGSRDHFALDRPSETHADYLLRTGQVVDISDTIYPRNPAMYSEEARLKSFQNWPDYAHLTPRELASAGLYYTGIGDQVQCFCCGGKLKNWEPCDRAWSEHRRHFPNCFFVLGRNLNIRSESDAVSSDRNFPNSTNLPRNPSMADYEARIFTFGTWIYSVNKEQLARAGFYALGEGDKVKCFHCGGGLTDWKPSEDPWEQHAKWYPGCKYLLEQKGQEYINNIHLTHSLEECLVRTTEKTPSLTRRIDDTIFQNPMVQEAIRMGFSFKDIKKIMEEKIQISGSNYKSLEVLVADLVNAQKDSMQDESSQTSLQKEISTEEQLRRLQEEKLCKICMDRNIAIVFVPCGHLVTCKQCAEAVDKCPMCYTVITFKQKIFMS
Dihydroorotate dehydrogenase (quinone), mitochondrial (Plasmodium falciparum (isolate 3D7)), sequence (Q08210 whole entry, looked up): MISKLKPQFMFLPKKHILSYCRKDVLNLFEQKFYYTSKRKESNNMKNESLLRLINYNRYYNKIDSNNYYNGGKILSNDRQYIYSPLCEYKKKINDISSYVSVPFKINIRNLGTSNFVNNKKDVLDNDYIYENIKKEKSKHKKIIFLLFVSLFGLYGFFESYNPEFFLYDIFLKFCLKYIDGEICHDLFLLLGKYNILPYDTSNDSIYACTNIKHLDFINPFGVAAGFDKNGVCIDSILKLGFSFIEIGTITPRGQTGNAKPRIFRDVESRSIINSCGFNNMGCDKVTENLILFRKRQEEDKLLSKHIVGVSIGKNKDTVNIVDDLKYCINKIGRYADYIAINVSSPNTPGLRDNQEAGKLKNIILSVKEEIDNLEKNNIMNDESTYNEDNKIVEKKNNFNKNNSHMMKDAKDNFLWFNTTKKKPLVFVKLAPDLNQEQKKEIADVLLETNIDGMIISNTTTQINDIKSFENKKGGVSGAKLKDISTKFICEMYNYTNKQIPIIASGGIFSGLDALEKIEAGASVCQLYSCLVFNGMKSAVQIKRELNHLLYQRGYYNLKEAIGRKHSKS

As for `C=C(COC)C(=O)CC[C@@H](OC(C)=O)c1ccc(CO)o1`, the z-score in assay [1] was -0.97; in assay [2], 0.186; in [3] it was 0.473; in assay [4], -0.0988; in [5], -0.355; in assay [6], -0.799. Moreover, the z-score in assay [7] is 0.195 (inactive); in assay [8] it was -0.548; in [9], -0.066; in [10] it was 0.188 (inactive); in assay [11], -0.173; in assay [12] it was 0.227 (inactive). Besides, the z-score in assay [13] was 0.145 (inactive); in assay [15], 0.838 (inactive); in assay [16], -1.23 (inactive); in assay [17] it was -0.216 (inactive); in assay [18] it was -0.107 (inactive); in assay [19] it was 0.0972. For the same compound, the composite z-score was -3.24 (inactive) in assay [14] and 0.383 in assay [20].
For `C=CCN1C(=O)[C@]2(O[C@H](CCn3cc([C@H](O)c4ccccc4)nn3)[C@@H]([Si](C)(C)c3ccc(OC)cc3)[C@@H]2C)c2cc(N3CCC3=O)ccc21`, the z-score in assay [1] was -0.668; in assay [2] it was 0.87; in [3], -1.39; in [4], -2.05; in assay [5] it was -2.95; in assay [6], 2.75. The z-score in [7] is 0.85 (inactive); in [8] it was -0.949; in assay [9], 0.507; in [10] it was -1.71 (inactive); in assay [11], 0.0514; in assay [12] it was 0.743 (inactive). In addition, the z-score in [13] is -1.85 (inactive); in [15], 0.0245 (inactive); in assay [16], 2.44 (inactive); in assay [17] it was 0.518 (inactive); in [18], -0.0117 (inactive); in [19] it was -1.67. The composite z-score was 1.04 (inactive) in [14] and 0.0623 in assay [20].
Turning to `CCCc1cc2c(n1Cc1cc(F)cc(F)c1)C(C)C1CN(C(=O)c3ccccc3)C(C)(C(=O)OC)C21` (stereo not given), the z-score in [1] was -0.679; in [2] it was 0.149; in [3] it was -0.237; in [4] it was -1.7; in assay [5], -4.39; in assay [6], 2.5. The z-score in [7] is -1.98 (inactive); in assay [8], -0.904; in [9], -1.79; in assay [10], -0.675 (inactive); in [11], -1.27; in [12], 0.615 (inactive). The z-score was -1.65 (inactive) in assay [13]; 0.992 (inactive) in assay [15]; 0.223 (inactive) in [16]; -0.522 (inactive) in assay [17]; -0.152 (inactive) in assay [18]; -1 in [19]. Also, the composite z-score in assay [14] is 0.249 (inactive); in [20] it was 0.0702.
Regarding `CC(=O)n1cc(C(O)C2C=CC3C(=O)N(c4ccccc4)C(=O)C3N2Nc2ccc([N+](=O)[O-])cc2)c2ccccc21` (stereo not given), the z-score was -0.456 in assay [1]; -0.479 in assay [2]; -0.439 in [3]; -1.53 in [4]; -0.315 in assay [5]; -1.75 in assay [6]. Moreover, the z-score was -1.2 (inactive) in assay [7]; -0.412 in [8]; 0.0885 in assay [9]; -0.375 (inactive) in assay [10]; -0.768 in assay [11]; -0.199 (inactive) in assay [12]. Besides, the z-score is -1.15 (inactive) in [13]; 1.25 (inactive) in [15]; 0.241 (inactive) in assay [16]; -1.34 (inactive) in assay [17]; -0.885 (inactive) in [18]; -0.669 in [19]. Also, the composite z-score in [14] is 0.835 (inactive); in assay [20], -0.0391.
On to `CC1(C)C2C=C(C(O)C3C=CC4C(=O)NC(=O)C4N3Nc3ccc(Cl)cc3Cl)C[C@@H]1C2` (stereo not given in full), for which the z-score in [1] is -2.48; in assay [2], -0.88; in assay [3], -1.8; in assay [4] it was -3.73; in assay [5], -4.1; in [6], -4.27. Further, the z-score was -0.803 (inactive) in assay [7]; -1.14 in assay [8]; -1.04 in assay [9]; -1.85 (inactive) in [10]; -2.13 in [11]; -7.58 (inactive) in assay [12]. In addition, the z-score is -1.9 (inactive) in [13]; 1.55 (inactive) in assay [15]; 0.84 (inactive) in assay [16]; -0.274 (inactive) in [17]; -1.08 (inactive) in assay [18]; -1.79 in assay [19]. Besides, the composite z-score in assay [14] was 0.356 (inactive); in assay [20], -0.0769.
For the compound `CCCCCN1CC=CC23O[C@@H]4/C=C\CCC(C)OC(=O)C4[C@H]2C(=O)N(C(C)CO)[C@@H]3C1=O` (stereo not given in full), the z-score in [1] was 0.342; in [2], 0.287; in assay [3], 0.356; in assay [4], 0.508; in assay [5], 0.311; in [6] it was 0.558. Also, the z-score is -0.00375 (inactive) in assay [7]; 0.724 in assay [8]; -0.759 in assay [9]; 1.02 (inactive) in assay [10]; 0.194 in assay [11]; 0.142 (inactive) in assay [12]. Further, the z-score in assay [13] is -0.139 (inactive); in assay [15], -0.0153 (inactive); in assay [16] it was 0.449 (inactive); in assay [17] it was 0.866 (inactive); in assay [18] it was 0.657 (inactive); in assay [19], 1.07. Besides, the values for the composite z-score in assay [14] and in [20] were 0.005 (inactive) and -0.127, respectively.
Regarding `[N-]=[N+]=NCc1ccccc1C[C@]1(C(=O)N2CCCCC2)N=C(c2ccc(OCCCO)cc2)O[C@H]1c1ccccc1N=[N+]=[N-]`, the z-score was -1.27 in assay [1]; 1.03 in [2]; -0.454 in [3]; -2.18 in assay [4]; -3.48 in assay [5]; 0.345 in [6]. The z-score was -0.187 (inactive) in assay [7]; -1.16 in [8]; -1.07 in assay [9]; -0.6 (inactive) in [10]; 0.297 in [11]; 0.264 (inactive) in assay [12]. For the same compound, the z-score was -2.36 (inactive) in assay [13]; 0.426 (inactive) in [15]; 0.875 (inactive) in assay [16]; 0.173 (inactive) in assay [17]; -0.446 (inactive) in assay [18]; -2.4 in assay [19]. The composite z-score in assay [14] was 0.168 (inactive); in assay [20], -0.332.
For `[N-]=[N+]=NCc1ccccc1[C@@H]1OC(c2ccc(OCCCO)cc2)=N[C@]1(Cc1ccccc1)C(N)=O`, the z-score is 0.88 in [1]; 1.5 in assay [2]; 0.493 in assay [3]; -0.527 in [4]; -1.63 in [5]; 1.49 in assay [6]. For the same compound, the z-score in [7] is -0.534 (inactive); in assay [8], -0.75; in assay [9], -1.1; in [10], 0.479 (inactive); in assay [11], 0.854; in assay [12], -2.19 (inactive). The z-score in assay [13] was -0.422 (inactive); in assay [15] it was 0.177 (inactive); in [16], 0.895 (inactive); in [17] it was 0.671 (inactive); in [18], -0.492 (inactive); in assay [19], -0.0348. The composite z-score was -0.717 (inactive) in assay [14] and 0.319 in assay [20].
Take `COCCOC(=O)N1C(=O)[C@@]2(c3cc(C#CC4(O)CCCCCC4)ccc31)[C@H](c1ccccc1OCCO)N1[C@H](c3ccccc3)[C@H](c3ccccc3)OC(=O)[C@H]1[C@@H]2C(=O)N1CCN(c2ncccn2)CC1`: the z-score in assay [1] is -0.244; in assay [2], -0.464; in assay [3] it was 1.4; in assay [4], -0.404; in assay [5], -1.14; in assay [6] it was 0.673. The z-score in [7] is 1.86 (inactive); in [8] it was -0.965; in [9], -1.05; in [10] it was -0.461 (inactive); in [11], -0.645; in assay [12] it was 1.61 (inactive). In addition, the z-score in assay [13] is -0.349 (inactive); in [15], 2.03 (inactive); in [16], 2.39 (inactive); in assay [17] it was 0.0296 (inactive); in assay [18], 0.946 (inactive); in assay [19], -0.874. Besides, the composite z-score in assay [14] was 0.122 (inactive); in assay [20], 0.0774.
